Assay results from PubChem BioAssay AID1159580 (chemical genetic matrix, 2015).
Out of some 5,500 compounds screened, about 2,000 (36%) were called active. About 18% were inconclusive and are not listed. No stated cut-off is given here; in the data, active means normalized growth mostly below about 0.91 (no sharp cut-off); inconclusive means no clear call, values can overlap the other calls; inactive means mostly above about 0.92. The list shows a part of the results.

Experiment: chemical genetic growth profiling, strain panel (AID 1159580);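 further: tested at 20 µM; growth read once vehicle control cultures reached saturation at 30 °C; 1 = growth at the plate median or of vehicle wells; lower values mean less growth of the strain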
Details: S. cerevisiae deletion strains, growth OD

Measured: normalized growth

COc1cccc2c1CCC1CC(=O)CCC21C (stereo unspecified)
inactive: locus YAL021C, strain ccr4, active compounds read low 0.99 | locus YAL026C, strain drs2, active compounds read low 0.994 | locus YAL030W, strain snc1, active compounds read low 0.991 | locus YBL061C, strain skt5, active compounds read low 1 | locus YBR009C, strain hhf1, active compounds read low 0.996 | locus YBR021W, strain FUR4, active compounds read low 0.92 | locus YBR023C, strain chs3, active compounds read low 0.993 | locus YBR171W, strain sec66, active compounds read low 0.985 | locus YBR229C, strain ROT2, active compounds read low 0.992 | locus YBR231C, strain swc5, active compounds read low 0.996 | locus YBR279W, strain paf1, active compounds read low 0.988 | locus YCL011C, strain gbp2, active compounds read low 1 | locus YCL016C, strain dcc1, active compounds read low 0.995 | locus YCL029C, strain bik1, active compounds read low 0.955 | locus YCL061C, strain MRC1, active compounds read low 0.996 | locus YCL069W, strain vba3, active compounds read low 0.994 | locus YCR088W, strain abp1, active compounds read low 0.993 | locus YDL005C, strain med2, active compounds read low 1 | locus YDL035C, strain GPR1, active compounds read low 0.982 | locus YDL040C, strain nat1, active compounds read low 0.992 | locus YDL074C, strain BRE1, active compounds read low 0.931 | locus YDL101C, strain DUN1, active compounds read low 0.986 | locus YDL134C, strain PPH21, active compounds read low 0.956 | locus YDL185W, strain tfp1, active compounds read low 0.953 | locus YDL192W, strain arf1, active compounds read low 0.936 | locus YDR001C, strain nth1, active compounds read low 0.984 | locus YDR069C, strain doa4, active compounds read low 1.01 | locus YDR101C, strain arx1, active compounds read low 0.983 | locus YDR137W, strain rgp1, active compounds read low 0.998 | locus YDR159W, strain sac3, active compounds read low 1.02 | locus YDR162C, strain NBP2, active compounds read low 0.919 | locus YDR195W, strain ref2 1.07 | locus YDR297W, strain sur2, active compounds read low 1 | locus YDR318W, strain mcm21, active compounds read low 0.937 | locus YDR334W, strain swr1, active compounds read low 1 | locus YDR335W, strain msn5, active compounds read low 1 | locus YDR388W, active compounds read low 0.948 | locus YDR392W, strain spt3, active compounds read low 0.873 | locus YEL003W, strain gim4, active compounds read low 0.981 | locus YEL037C, strain rad23, active compounds read low 0.992 | locus YEL061C, strain CIN8 (second series), active compounds read low 0.995 | locus YEL061C, strain CIN8, active compounds read low 0.987 | locus YER015W, strain faa2, active compounds read low 1 | locus YER016W, strain bim1, active compounds read low 0.994 | locus YER110C, active compounds read low 0.934 | locus YER111C, strain swi4, active compounds read low 0.994 | locus YER155C, strain BEM2 (second series), active compounds read low 0.944 | locus YER155C, strain BEM2, active compounds read low 0.982 | locus YER167W, strain BCK2, active compounds read low 0.993 | locus YFR010W, strain ubp6, active compounds read low 1 | locus YGL078C, strain dbp3, active compounds read low 0.983 | locus YGL167C, strain pmr1, active compounds read low 1 | locus YGL173C, strain kem1, active compounds read low 0.987 | locus YGL227W, strain vid30, active compounds read low 0.998 | locus YGL240W, strain doc1, active compounds read low 0.982 | locus YGL248W, strain PDE1, active compounds read low 0.975 | locus YGL253W, strain hxk2, active compounds read low 1 | locus YGR229C, strain SMI1, active compounds read low 0.991 | locus YGR252W, strain gcn5, active compounds read low 0.777 | locus YHR013C, strain ard1, active compounds read low 0.976 | locus YHR027C, strain rpn1, active compounds read low 1.02 | locus YHR030C, strain SLT2, active compounds read low 0.991 | locus YHR079C, strain IRE1 (second series), active compounds read low 0.955 | locus YHR094C, strain hxt1, active compounds read low 0.948 | locus YHR129C, strain ARP1, active compounds read low 0.977 | locus YHR142W, strain chs7, active compounds read low 0.981 | locus YHR200W, strain rpn10, active compounds read low 0.941 | locus YIL066C, strain RNR3, active compounds read low 0.968 | locus YIL073C, strain SPO22, active compounds read low 0.887 | locus YIL125W, strain kgd1, active compounds read low 0.977 | locus YIR030C, strain dcg1, active compounds read low 0.962 | locus YJL092W, strain hpr5, active compounds read low 0.994 | locus YJL095W, strain BCK1 (second series), active compounds read low 0.99 | locus YJL095W, strain BCK1, active compounds read low 0.91 | locus YJL115W, strain asf1, active compounds read low 1 | locus YJL129C, strain trk1, active compounds read low 0.939 | locus YJL134W, strain LCB3, active compounds read low 0.981 | locus YJL154C, strain vps35, active compounds read low 0.995 | locus YJL164C, strain tpk1, active compounds read low 0.989 | locus YJL166W, strain qcr8, active compounds read low 0.991 | locus YJL168C, strain set2, active compounds read low 0.963 | locus YJL187C, strain SWE1 (second series), active compounds read low 0.963 | locus YJL187C, strain SWE1, active compounds read low 1.01 | locus YKL009W, strain mrt4, active compounds read low 0.97 | locus YKL068W, active compounds read low 0.969 | locus YKL085W, strain MDH1 (second series), active compounds read low 0.966 | locus YKL085W, strain MDH1, active compounds read low 0.966 | locus YKL160W, strain elf1, active compounds read low 0.98 | locus YKL190W, strain CNB1, active compounds read low 0.993 | locus YKR001C, strain vps1, active compounds read low 0.914 | locus YKR026C, strain gcn3, active compounds read low 0.992 | locus YKR091W, strain srl3, active compounds read low 0.988 | locus YLL001W, strain dnm1, active compounds read low 0.994 | locus YLL026W, active compounds read low 0.999 | locus YLL041C, strain sdh2, active compounds read low 0.99 | locus YLR027C, strain aat2, active compounds read low 0.985 | locus YLR039C, strain RIC1, active compounds read low 0.974 | locus YLR058C, strain SHM2, active compounds read low 0.982 | locus YLR102C, strain apc9, active compounds read low 0.961 | locus YLR221C, strain rsa3, active compounds read low 1.01 | locus YLR258W, strain gsy2, active compounds read low 0.983 | locus YLR262C, strain YPT6 (second series), active compounds read low 1 | locus YLR268W, strain sec22, active compounds read low 0.963 | locus YLR320W, strain mms22, active compounds read low 0.977 | locus YLR330W, strain CHS5, active compounds read low 0.98 | locus YLR342W, strain FKS1, active compounds read low 0.994 | locus YLR357W, strain rsc2, active compounds read low 1.01 | locus YLR370C, strain arc18, active compounds read low 0.987 | locus YLR371W, strain rom2, active compounds read low 0.965 | locus YLR384C, strain iki3, active compounds read low 0.999 | locus YML016C, strain PPZ1, active compounds read low 0.978 | locus YML032C, strain rad52, active compounds read low 0.946 | locus YML120C, strain ndi1, active compounds read low 0.987 | locus YML124C, strain tub3, active compounds read low 0.969 | locus YMR058W, strain fet3, active compounds read low 0.995 | locus YMR078C, strain ctf18, active compounds read low 0.95 | locus YMR125W, strain sto1, active compounds read low 0.995 | locus YMR129W, active compounds read low 0.991 | locus YMR205C, strain PFK2, active compounds read low 0.982 | locus YMR223W, strain ubp8, active compounds read low 0.947 | locus YMR231W, strain pep5, active compounds read low 0.99 | locus YMR263W, strain SAP30, active compounds read low 0.965 | locus YMR307W, strain GAS1, active compounds read low 0.849 | locus YNL067W, strain RPL9B, active compounds read low 0.968 | locus YNL071W, strain lat1, active compounds read low 0.985 | locus YNL209W, strain ssb2, active compounds read low 0.992 | locus YNL233W, strain BNI4, active compounds read low 0.937 | locus YNL248C, strain rpa49, active compounds read low 0.998 | locus YNL250W, strain rad50, active compounds read low 0.952 | locus YNL271C, strain bni1, active compounds read low 0.962 | locus YNL298W, strain CLA4, active compounds read low 0.959 | locus YNL307C, strain MCK1, active compounds read low 0.917 | locus YNL322C, strain KRE1 (second series), active compounds read low 0.996 | locus YNL322C, strain KRE1, active compounds read low 0.982 | locus YNR049C, strain mso1, active compounds read low 1.01 | locus YNR052C, strain pop2, active compounds read low 0.969 | locus YOL006C, strain TOP1, active compounds read low 0.788 | locus YOL012C, strain htz1 0.835 | locus YOL147C, strain pex11, active compounds read low 0.949 | locus YOR001W, strain rrp6, active compounds read low 1.01 | locus YOR061W, strain CKA2, active compounds read low 0.991 | locus YOR069W, strain VPS5, active compounds read low 0.977 | locus YOR070C, strain gyp1, active compounds read low 0.985 | locus YOR080W, strain dia2, active compounds read low 1.01 | locus YOR083W, strain WHI5, active compounds read low 0.987 | locus YOR106W, strain vam3, active compounds read low 1 | locus YOR136W, strain idh2, active compounds read low 0.966 | locus YOR144C, strain elg1, active compounds read low 0.958 | locus YOR265W, strain rbl2, active compounds read low 1.01 | locus YOR270C, strain vph1, active compounds read low 0.907 | locus YOR290C, strain snf2, active compounds read low 0.985 | locus YOR316C, strain cot1, active compounds read low 0.947 | locus YPL051W, strain arl3, active compounds read low 0.981 | locus YPL078C, strain atp4, active compounds read low 0.979 | locus YPL106C, strain sse1, active compounds read low 1 | locus YPL240C, strain hsp82, active compounds read low 0.993 | locus YPR119W, strain clb2, active compounds read low 0.958 | locus YPR141C, strain kar3, active compounds read low 0.965 | locus YPR167C, strain met16, active compounds read low 0.952 | strain wtn01, active compounds read low 0.936
active: locus YDR502C, strain sam2, active compounds read low 0.912 | locus YGL086W, strain mad1, active compounds read low 0.922 | locus YGR135W, strain pre9, active compounds read low 0.886 | locus YLR418C, strain cdc73, active compounds read low 0.812 | locus YOR184W, strain ser1, active compounds read low 0.848 | locus YPR163C, strain tif3, active compounds read low 0.902
